{"source": "the supplement of paper PMC8728848", "binders": {"B1": {"name": "SP16665A-bot-344-23-344 (Bacteroides ovatus) (protein)", "chain": "SDNEFPDFDYQTVYFANQYGLRTIELGESEFVDNTLDNQHKMVIKAAWGGGYTNRNNVVINFKVDESLCDNLYFKDTDQPLVPMPASYYTLASDRIAIPKGQIMAGVEVQLTDDFFADEKSISENYVIPLLMTNVQGADSILQGKPVVENPVLTNAGDWSILPQNFVLYAVKYVNPWHGEYLRRGIDHATVAGTSKDIIRHEQFVENDEVVNISTKSMKDNLLTLKTKDESGKDISYTVRLSFAEDGSCTVHSGSQNVVVSGSGKFVSKGEKNSLGGKDRNAIYLDYTVNLTDNNIQLATKDTLVLRTRNVYGGKSLEVVRK"}}, "assay_in_all_cases": "glycan array binding signal (z-score within array); higher = stronger binding", "conditions_in_all_cases": "glycan notation: IUPAC condensed, linker removed", "key": {"[1]": {"molecular_target": "GalNAc(a1-3)GalNAc(b1-3)Gal(a1-4)Gal(b1-4)GlcNAc", "procedure,_shortened": "(§1)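 Arrays were curated from the Consortium for Functional Glycomics database, 3228 in total, and kept only where the protein sequence was available. Binding is expressed as a within-array Z-score. This score was averaged across arrays of the same protein sequence at different concentrations or buffers and across linkers, and negative values can be read as non-binding.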"}, "[2]": {"molecular_target": "GalNAc(b1-4)GlcNAc", "procedure,_shortened": "as §1"}, "[3]": {"molecular_target": "GalNAc(b1-4)GlcNAc(b1-2)Man(a1-3)[GalNAc(b1-4)GlcNAc(b1-2)Man(a1-6)]Man(b1-4)GlcNAc(b1-4)GlcNAc", "procedure,_shortened": "as §1"}, "[4]": {"molecular_target": "GalNAc(b1-4)GlcNAc6S", "procedure,_shortened": "as §1"}, "[5]": {"molecular_target": "GlcNAc(b1-2)[GlcNAc(b1-4)]Man(a1-3)[GlcNAc(b1-4)][GlcNAc(b1-2)Man(a1-6)]Man(b1-4)GlcNAc(b1-4)GlcNAc", "procedure,_shortened": "as §1"}, "[6]": {"molecular_target": "GlcNAc(b1-3)Gal(b1-4)GlcNAc(b1-6)[GlcNAc(b1-3)Gal(b1-3)]GalNAc", "procedure,_shortened": "as §1"}, "[7]": {"molecular_target": "GlcNAc(b1-3)[GlcNAc(b1-6)]Gal(b1-4)GlcNAc", "procedure,_shortened": "as §1"}, "[8]": {"molecular_target": "Man(a1-2)Man(a1-6)[Man(a1-3)]Man(a1-6)[Man(a1-2)Man(a1-2)Man(a1-3)]Man(b1-4)GlcNAc(b1-4)GlcNAc", "procedure,_shortened": "as §1"}, "[9]": {"molecular_target": "Man(a1-3)[Man(a1-6)]Man", "procedure,_shortened": "as §1"}, "[10]": {"molecular_target": "Man(a1-3)[Man(a1-6)]Man(a1-6)[Man(a1-2)Man(a1-3)]Man(b1-4)GlcNAc(b1-4)GlcNAc", "procedure,_shortened": "as §1"}, "[11]": {"molecular_target": "Man(a1-3)[Man(a1-6)]Man(a1-6)[Man(a1-3)]Man(b1-4)GlcNAc(b1-4)GlcNAc", "procedure,_shortened": "as §1"}, "[12]": {"molecular_target": "Neu5Ac(a2-3)Gal(b1-3)GalNAc", "procedure,_shortened": "as §1"}, "[13]": {"molecular_target": "Neu5Ac(a2-3)Gal(b1-3)[Fuc(a1-4)]GlcNAc(b1-3)Gal(b1-4)[Fuc(a1-3)]GlcNAc", "procedure,_shortened": "as §1"}, "[14]": {"molecular_target": "Neu5Ac(a2-3)Gal(b1-4)GlcNAc6S", "procedure,_shortened": "as §1"}, "[15]": {"molecular_target": "Neu5Ac(a2-3)Gal(b1-4)[Fuc(a1-3)]GlcNAc(b1-3)Gal", "procedure,_shortened": "as §1"}, "[16]": {"molecular_target": "Neu5Ac(a2-3)Gal(b1-4)[Fuc(a1-3)]GlcNAc(b1-3)GalNAc", "procedure,_shortened": "as §1"}, "[17]": {"molecular_target": "Neu5Ac(a2-3)[GalNAc(b1-4)]Gal(b1-4)Glc", "procedure,_shortened": "as §1"}, "[18]": {"molecular_target": "Neu5Ac(a2-6)Gal(b1-4)GlcNAc(b1-2)[Neu5Ac(a2-6)Gal(b1-4)GlcNAc(b1-6)]Man(a1-6)[Neu5Ac(a2-6)Gal(b1-4)GlcNAc(b1-2)Man(a1-3)][GlcNAc(b1-4)]Man(b1-4)GlcNAc(b1-4)GlcNAc", "procedure,_shortened": "as §1"}, "[19]": {"molecular_target": "Neu5Ac(a2-6)Gal(b1-4)GlcNAc(b1-3)Gal(b1-4)GlcNAc(b1-3)Gal(b1-4)GlcNAc(b1-2)Man(a1-3)[Neu5Ac(a2-6)Gal(b1-4)GlcNAc(b1-3)Gal(b1-4)GlcNAc(b1-3)Gal(b1-4)GlcNAc(b1-2)Man(a1-6)]GalNAc", "procedure,_shortened": "as §1"}, "[20]": {"molecular_target": "Neu5Ac(a2-8)Neu5Ac(a2-3)[GalNAc(b1-4)]Gal(b1-4)Glc", "procedure,_shortened": "as §1"}}, "note": "This is one part of a sample in which the strongest signals are shown more often than they occur.", "data": [{"binder": "B1", "values": [{"measurement": "glycan array binding signal (z-score)", "setting": "[1]", "value": -0.21}, {"measurement": "glycan array binding signal (z-score)", "setting": "[2]", "value": 1.18}, {"measurement": "glycan array binding signal (z-score)", "setting": "[3]", "value": 1.54}, {"measurement": "glycan array binding signal (z-score)", "setting": "[4]", "value": -0.085}, {"measurement": "glycan array binding signal (z-score)", "setting": "[5]", "value": 1.11}, {"measurement": "glycan array binding signal (z-score)", "setting": "[6]", "value": -0.227}, {"measurement": "glycan array binding signal (z-score)", "setting": "[7]", "value": -0.304}, {"measurement": "glycan array binding signal (z-score)", "setting": "[8]", "value": -0.087}, {"measurement": "glycan array binding signal (z-score)", "setting": "[9]", "value": -0.441}, {"measurement": "glycan array binding signal (z-score)", "setting": "[10]", "value": 0.003}, {"measurement": "glycan array binding signal (z-score)", "setting": "[11]", "value": -0.618}, {"measurement": "glycan array binding signal (z-score)", "setting": "[12]", "value": 1.94}, {"measurement": "glycan array binding signal (z-score)", "setting": "[13]", "value": 0.438}, {"measurement": "glycan array binding signal (z-score)", "setting": "[14]", "value": -0.405}, {"measurement": "glycan array binding signal (z-score)", "setting": "[15]", "value": -0.135}, {"measurement": "glycan array binding signal (z-score)", "setting": "[16]", "value": 1.76}, {"measurement": "glycan array binding signal (z-score)", "setting": "[17]", "value": -0.539}, {"measurement": "glycan array binding signal (z-score)", "setting": "[18]", "value": -0.263}, {"measurement": "glycan array binding signal (z-score)", "setting": "[19]", "value": -0.157}, {"measurement": "glycan array binding signal (z-score)", "setting": "[20]", "value": -0.466}]}]}
